# Sampled rows, rich in hits. Any-hit rate of the full collection: about 9.2%.
# ELG1 DNA repair – blocks ELG1-dependent DNA repair in HEK293T cells; AID 504467; Potency, µM (series often up to 46.1 µM), for inactives: top-dose activity change, negative = inhibition, usual class: inhibitors; hit rate 2.3% among 330,000; HEK293T ELG1-luciferase reporter, luminescence, 16 h; DNA damage induced by 5-fluorouridine; further: on the % scale 0 is the no-effect control and ±100 the full control effect; nearly all actives have a fitted effect of over 55% in size
#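 Reporter activity after DNA damage by 5-fluorouridine is monitored. Compound-treated cells incubate 16 hr at 37 °C, then ONE-Glo is added for 30 min before luminescence reading.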
# Rab9 promoter act – activators of Rab9 promoter; Huh7 Rab9 promoter-luciferase reporter, luminescence, 24 h; Potency, µM (top dose mostly 9.22 µM), for inactives: at the top dose activation, negative = inhibition, actives largely listed as activators; hit rate 2.8% among 320,000; further: % of control where 0% means no effect; nearly all actives have a fitted effect of over 60% in size
#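 Promoter activation is measured as luciferase luminescence in Huh7 cells stably transfected with a Rab9 promoter–luciferase construct, following 24 h compound exposure at 37 °C and 10 min reagent incubation at ambient temperature.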
# SMN2 splice up – enhancers of SMN2 splice variant expression | HEK293 SMN2-luciferase splicing reporter, luminescence, 30-36 h | Potency, µM (top dose mostly 46.1 µM), for the others: at the top dose activity change, positive = activation, hits mostly activators | hit rate 2.8% among 210,000; further: % of control where 0% means no effect; nearly all actives have a fitted effect of over 55% in size
#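 HEK293 cells carry an SMN2 […]–luciferase reporter in which exon 7 inclusion puts luciferase in frame. Cells were plated 10-12 h before compound addition, then incubated 30-36 h at 37C. ONE-Glo luminescence was read; sodium butyrate at 4.5 mM final served as control.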
# NPC1 promoter act – NPC1 promoter activation; Huh7 NPC1 promoter luciferase reporter, 24 h; Potency, µM (series often up to 9.22 µM), inactives show at the highest dose activation, hits mostly activators; hit rate 2.4% among 320,000; AID 485313; further: % of control where 0% means no effect; nearly all actives have a fitted effect of over 60% in size
#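 Stable NPC1-promoter luciferase Huh7 line; cpd (DMSO) 24 h, 37 °C, 5% CO2; Amplite luciferase reagent 10 min RT; luminescence readout. qHTS format.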
# ELG1 genotoxic – genotoxicity induction in ELG1-luciferase HEK293T cells; HEK293T ELG1-luciferase reporter, luminescence, 16 h; Potency, µM (titrated, usually from 46 µM), inactives show at the top dose activity change, positive = activation, most hits filed as activators; hit rate 1.3% among 330,000; AID 504466; further: % of control where 0% means no effect; nearly all actives have a fitted effect of over 60% in size
#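 Cells (2,000/well) expressing the ELG1-luciferase fusion are dosed by pin tool and kept 16 hr at 37 °C, 5% CO2. Signal comes from ONE-Glo luciferase reagent after 30 min at room temperature.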
# FLuc counter – firefly luciferase modulation, counter-screen for miR-21 project | Potency, µM (top dose mostly 57.5 µM), inactives show at the highest dose activity change, negative = inhibition, hits mostly inhibitors | AID 588342 | purified FLuc, Km substrates, luminescence inhibition | hit rate 6.9% among 360,000 | P08659;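 further: plate controls were vehicle for no effect and reference inhibitor for full effect; nearly all actives have a fitted effect of over 55% in size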
# Target sequence (P08659 whole entry, looked up): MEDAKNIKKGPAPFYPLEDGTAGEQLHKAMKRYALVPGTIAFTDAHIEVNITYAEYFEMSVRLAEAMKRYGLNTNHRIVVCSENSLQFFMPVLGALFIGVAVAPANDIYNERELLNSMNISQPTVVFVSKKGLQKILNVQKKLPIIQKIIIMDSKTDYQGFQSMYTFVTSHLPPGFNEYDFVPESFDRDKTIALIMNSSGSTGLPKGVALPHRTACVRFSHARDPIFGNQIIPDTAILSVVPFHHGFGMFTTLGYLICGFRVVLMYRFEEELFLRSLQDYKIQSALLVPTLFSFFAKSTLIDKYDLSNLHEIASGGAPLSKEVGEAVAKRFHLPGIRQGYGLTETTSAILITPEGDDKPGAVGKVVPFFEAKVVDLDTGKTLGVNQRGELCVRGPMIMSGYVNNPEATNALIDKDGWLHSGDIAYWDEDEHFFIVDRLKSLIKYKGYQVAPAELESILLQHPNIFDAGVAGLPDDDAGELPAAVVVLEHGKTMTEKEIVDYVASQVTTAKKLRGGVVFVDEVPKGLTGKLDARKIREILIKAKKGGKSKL
#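 Biochemical qHTS of compounds, final roughly 60 µM downward over six points, against 10 nM purified firefly luciferase using Km concentrations of substrates (10 uM D-luciferin, 10 uM ATP) in Tris acetate pH 7.5 buffer; luminescence output.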
# The depositor's hits bear a star; ? = inconclusive; . = no result shown; [ ] = another dose, or the depositor's remark. The call rests on the fitted dose curve; in most records, active means well fitted curve in the direction sought with a large enough effect; inconclusive means small, poorly fitted or top-dose-only effect, or another doubt; inactive means no such curve, though single readings can be large; an effect the other way counts as inactive or inconclusive. Potency means the concentration at half of the fitted maximal effect.
SMILES,ELG1 DNA repair,Rab9 promoter act,SMN2 splice up,NPC1 promoter act,ELG1 genotoxic,FLuc counter
O=C(CS(=O)(=O)c1cccc2nsnc12)Nc1ccccc1,.,.,.,.,.,-2%
COc1cc(OC)cc(C(=O)Nc2cc(NC(=O)c3ccco3)ccc2OC)c1,21µM*,14%,-26%,-2%,-2%,?
COC(=O)c1cccc(NC(=O)c2cccnc2)c1,25%,4%,4%,-1%,1%,1%
C/C=C/C=C/C(=O)Nc1nccs1,?,?,-6%[1.84 µM],4%,11%,?
O=C(NC1CCCCCC1)c1cccc(N2CCCC2=O)c1,?,2.2µM*,7.1µM*,3.5µM*,?,15µM*
O=C(/C=C/c1ccco1)Nc1cccnc1Cl,?,4µM*,.,4µM*,?,15µM*
Cc1nc2cc(-c3cccc(F)c3)nn2c(C)c1CCC(=O)NC1CCCCC1,.,.,-12%,.,.,12µM*
CCOC(=O)c1ccc(NS(=O)(=O)c2cc3c(cc2C)n(C)c(=O)c(=O)n3C)cc1,.,.,.,.,.,-19%
COc1ccc(-c2cn(Cc3cccc(OC)c3)nn2)cc1,?,6%,.,21%,-1%,?
CC1=CC2=NC(=O)/C(=C\c3cc(C)n(-c4ccccc4F)c3C)C(=N)N2O1,-25%,-4%,-6%[1.84 µM],-1%,-2%,6µM*
CC(=C\c1ccccc1)/C=C1/SC(=S)N(CCC(=O)Nc2ccccn2)C1=O,13%,0%,.,-1%,4%,-16%
Cc1ccc(NC(=O)Nc2ccc(Cl)cc2)c(Br)c1,?,?,?,22%,?,-21%
O=C(c1ccc(-c2ccc(Cl)cc2Cl)o1)N1CCOCC1,?,3.2µM*,22µM*,3.2µM*,?,8.5µM*
O=C(CSc1nnnn1C1CCCC1)Nc1cccc(NC(=O)c2ccco2)c1,-15%,-1%,-1%,-1%,1%,?
CC(C)n1nnnc1SCC(=O)Nc1ccc2c(c1)OCCO2,?,?,.,3.2µM*,?,17µM*
Cc1ccc(-c2nc3ccccc3o2)cc1NC(=O)Cc1ccc(Cl)cc1,.,.,1%,.,.,-2%
O=C(CN1CCN(Cc2ccccc2Cl)CC1)N/N=C/C=C/c1ccco1,5%,-3%,.,-4%,3%,-1%
COc1cccc(Nc2nc(-c3ccc4c(c3)OCCO4)cs2)c1,?,3.2µM*,14µM*,?,?,3.4µM*
CCOC(=S)SCc1cn2cccc(C)c2n1,8%,-1%,-24%,-1%,-1%,?
O=C(Nc1ccc2c(c1)OCCO2)c1ccc(Br)c(S(=O)(=O)N2CCOCC2)c1,?,10%,.,1%,-2%,?
COc1cccc(CNC(=O)CCn2ccc3cc(S(=O)(=O)N4CCCC4)ccc32)c1,4%,-2%,.,-5%,-2%,-1%
Clc1ccc2oc(-c3ccccc3)nc2c1,?,23%,?,-2%,?,2.4µM*
COc1ccc(-c2nn(-c3ccccc3)cc2/C=N/NC(N)=S)cc1OC,1.8µM*,-21%,76%,-21%,0%,5.4µM*
Cc1ccc(NC(=O)CNc2cc(S(=O)(=O)N3CCOCC3)ccc2N2CCOCC2)cc1S(=O)(=O)N(C)C,?,.,.,.,2%,.
Nc1ccc(Nc2nc(-c3ccncc3)cs2)cc1,?,?,-3%,?,?,4.8µM*
SMILES,ELG1 DNA repair,Rab9 promoter act,SMN2 splice up,NPC1 promoter act,ELG1 genotoxic,FLuc counter
CCOC(=O)CCCN,.,.,-9%[9.22 µM],.,.,.
O=C(Cc1ccc2c(c1)OCCO2)c1c(O)cc(O)cc1O,?,?,11%,27%,17%,27µM*
C[C@H]1CN([C@@H](C)CO)C(=O)c2cccc(NC(=O)Nc3ccc(C(F)(F)F)cc3)c2O[C@@H]1CN(C)C(=O)Nc1ccc(F)cc1,?,.,.,.,-5%,.
Cc1cccc(N(C)C(=O)c2cc3cc4ccc(C)cc4nc3o2)c1,?,13%,8.9µM*,-3%,21µM*,15µM*
O=C(CSc1oc(-c2ccco2)nc1S(=O)(=O)c1ccc(Cl)cc1)c1ccc(Cl)cc1,.,.,0%,.,.,-5%
COc1cc2c(cc1OC)C(c1ccc(-c3ccc(Cl)c(Cl)c3)o1)=NCC2,15µM*,-8%,-62%,-1%,-16%,15µM*
CN(C)c1cc(O)c(C(=S)Nc2ccccc2)c(N(C)C)c1,14%,20%,5%,24%,-4%,24µM*
O=S(=O)(Nc1cccc(-c2ccc(N3CCCCC3)nn2)c1)c1ccc(Cl)s1,.,.,.,.,.,1.2µM*
C=CCN1CC(O)=C(c2nc3ccccc3[nH]2)C1=N,?,28%,15%,22%,16%,?
COc1ccccc1C(=O)C1CCCN(C(=O)C2=CC(=O)CC(C)(C)O2)C1 (centres undefined),12%,7%,.,-3%,1%,0%
CN(CC(=O)Nc1ccccc1Br)C(=O)CNC(=O)c1ccco1,10%,-3%,.,0%,3%,-2%
COc1ccccc1-c1c(C)nn2c(N3CCCCCC3)cc(C)nc12,23µM*,-7%,-62%,-5%,-12%,-12%
O=C(/C=C\c1ccco1)c1ccc(NC(=O)c2ccco2)cc1,?,?,.,?,?,11µM*
COc1cc(NC(=O)C2=C(N3CCOCC3)/C(=C\c3ccc(N(C)C)cc3)CCC2)cc(OC)c1OC,?,-26%,-24%,-19%,-1%,-6%
COc1ccc(N2C(=O)c3ccccc3NC2c2ccc(OC)c(Cn3cc([N+](=O)[O-])cn3)c2)cc1 (centres undefined),?,?,.,2.8µM*,6%,-4%
Cc1ccc(-n2c(C)cc(/C=N/NC(=O)CC3(C)OCCO3)c2C)cc1,?,-1%,-50%,-1%,1%,24µM*
O=C(Nc1cccc(F)c1)c1ccccc1,?,?,2%,?,9%,?
CC(=O)c1ccc(OCc2cc(C(=O)NC3CCCCC3)no2)cc1,-9%,4µM*,.,3.5µM*,-6%,?
O=c1oc(CCCO)cc2ccc(/C=C/c3cccc([N+](=O)[O-])c3)cc12,?,-6%,.,4µM*,4.1µM*,?
COC(=O)c1cc(-c2ccc(Cl)cc2)n[nH]1,?,11%,.,-9%,7%,?
COC(=O)C1=C(C)NC(=O)/C1=C\N(C)C,?,14%,20%,-3%,1%,-2%

# Screening data: PubChem BioAssay, National Center for Advancing Translational Sciences (NCATS)
